# According to ChEMBL document CHEMBL1201862, “PubChem BioAssay data set” (2004):
# About 4,600 (8.5%) of roughly 54,000 sequences were called active. Cut-off read from the data, not from the text of the source: active = GI50 up to about 1.1 µM and inactive = higher. For the sample, actives were picked, then their nearest neighbours and some sequences at random. Potency and affinity values are given separately.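 Five compound concentrations were applied to cells in 96-well plates for 48 hours; endpoints were derived by simple linear interpolation of the resulting dose-response curve. GI50: concentration for 50% inhibition of growth.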
# Tested on: LOX IMVI
# Experiment: NCI tumour cell line growth inhibition, 48 h
row,Substance,GI50
1,"CISPLATIN, CHEMBL11359",1.41 µM
2,"[Bis(aminomethyl)dimethylsilane]tetrachloroplatinum(IV), CHEMBL2146190",7.48 µM
3,"cis-Bis[[(trimethylsilyl)methyl]amino]tetrachloroplatinum(IV), CHEMBL2146191",5.48 µM
4,"[Bis(aminomethyl)ethylmethylsilane]tetrachloroplatinum(IV), CHEMBL2146192",7.41 µM
5,"[Bis(aminomethyl)tetramethylenesilane]tetrachloropaltinum(IV), CHEMBL2146189",3.26 µM
6,"[Bis(aminomethyl)dimethylsilane]dichloroplatinum (II), CHEMBL2146201",38.6 µM
7,"[Bis(aminomethyl)pentamethylenesilane]dichloropaltinum(II), CHEMBL2146202",0.889 µM
8,"[Bis(aminomethyl)tetramethylenesilane]dichloropaltinum(II), CHEMBL2146205",22.3 µM
9,"[Bis(aminomethyl)pentamethylenesilane]tetrachloropaltinum(IV), CHEMBL2146204",0.74 µM
10,"mu-(1,7-nanodiamine-N,N')bis-(cis-aminedichloroplatimum (II)), CHEMBL2146215",12.6 µM
